In PubChem BioAssay (NCATS):
Inconclusive results are not listed. Where a call stands in place of a potency, no number is given. Activity calls are given as the source filed them. Unless noted, calls follow the shape of the dose curve; as a rule, active = well fitted curve in the direction sought with a large enough effect; inconclusive = small, poorly fitted or top-dose-only effect, or another doubt; inactive = no such curve, though single readings can be large; an effect the other way counts as inactive or inconclusive.

Columns and labels:
[1] = target: Atrial natriuretic peptide receptor 1 (Homo sapiens) (UniProt P16066); assay: Natriuretic polypeptide receptor (hNpr1) antagonism - Pilot screen (AID 1347049; calls by dose curve;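 also: HEK293 cells with hNpr1 and GloSensor cGMP luciferase stimulated by 0.1 nM hNppA; agonist-evoked cGMP luminescence read 20 min after hNppA addition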; also: potency is read from the fitted curve at half-maximal effect)
Atrial natriuretic peptide receptor 1 (Homo sapiens), sequence (P16066 whole entry, looked up): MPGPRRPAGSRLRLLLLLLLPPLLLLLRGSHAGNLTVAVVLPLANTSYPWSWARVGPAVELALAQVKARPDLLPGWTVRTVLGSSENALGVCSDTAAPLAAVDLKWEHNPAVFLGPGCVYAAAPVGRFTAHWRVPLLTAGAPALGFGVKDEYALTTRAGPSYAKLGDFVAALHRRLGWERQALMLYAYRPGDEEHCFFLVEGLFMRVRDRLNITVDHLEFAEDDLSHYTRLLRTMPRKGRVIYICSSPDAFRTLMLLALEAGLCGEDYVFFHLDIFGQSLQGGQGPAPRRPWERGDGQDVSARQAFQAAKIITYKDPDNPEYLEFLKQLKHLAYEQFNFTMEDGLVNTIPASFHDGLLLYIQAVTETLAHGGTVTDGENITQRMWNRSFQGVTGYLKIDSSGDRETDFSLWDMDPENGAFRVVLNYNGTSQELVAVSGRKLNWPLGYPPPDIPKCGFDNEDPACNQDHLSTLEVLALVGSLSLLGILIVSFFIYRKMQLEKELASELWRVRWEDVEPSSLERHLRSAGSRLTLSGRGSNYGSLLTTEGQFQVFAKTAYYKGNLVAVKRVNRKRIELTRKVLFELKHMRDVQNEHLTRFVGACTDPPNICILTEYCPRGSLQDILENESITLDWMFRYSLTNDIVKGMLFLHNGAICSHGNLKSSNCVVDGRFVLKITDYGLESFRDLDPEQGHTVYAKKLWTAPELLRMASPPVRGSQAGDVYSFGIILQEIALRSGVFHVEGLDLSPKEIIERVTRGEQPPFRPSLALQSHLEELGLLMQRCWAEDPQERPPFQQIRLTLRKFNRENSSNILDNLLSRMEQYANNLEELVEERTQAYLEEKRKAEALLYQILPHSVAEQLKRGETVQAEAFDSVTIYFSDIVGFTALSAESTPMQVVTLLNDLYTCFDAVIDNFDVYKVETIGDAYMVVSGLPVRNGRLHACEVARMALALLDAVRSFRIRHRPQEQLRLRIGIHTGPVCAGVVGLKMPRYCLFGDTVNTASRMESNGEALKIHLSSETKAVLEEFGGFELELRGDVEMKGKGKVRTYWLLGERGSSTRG
Outline: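 Receptor antagonism read as cGMP-dependent luminescence in hNpr1/pGS-40F HEK293 cells: pre-read after 30 min compound exposure, post-read 20 min after hNppA agonist at 0.1 nM final, all at room temperature, protected from light; A-71915 titration as control.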

[2] = target: Parathyroid hormone/parathyroid hormone-related peptide receptor (Homo sapiens) (UniProt Q03431); assay: qHTS for PTHR1 Agonists: Optimization Screen against the NCGC LOPAC library (AID 1347079);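 also: GloSensor cAMP luminescence in HEK-293 GP2 cells expressing human PTHR1 with IBMX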
Parathyroid hormone/parathyroid hormone-related peptide receptor (Homo sapiens), sequence (Q03431 whole entry, looked up): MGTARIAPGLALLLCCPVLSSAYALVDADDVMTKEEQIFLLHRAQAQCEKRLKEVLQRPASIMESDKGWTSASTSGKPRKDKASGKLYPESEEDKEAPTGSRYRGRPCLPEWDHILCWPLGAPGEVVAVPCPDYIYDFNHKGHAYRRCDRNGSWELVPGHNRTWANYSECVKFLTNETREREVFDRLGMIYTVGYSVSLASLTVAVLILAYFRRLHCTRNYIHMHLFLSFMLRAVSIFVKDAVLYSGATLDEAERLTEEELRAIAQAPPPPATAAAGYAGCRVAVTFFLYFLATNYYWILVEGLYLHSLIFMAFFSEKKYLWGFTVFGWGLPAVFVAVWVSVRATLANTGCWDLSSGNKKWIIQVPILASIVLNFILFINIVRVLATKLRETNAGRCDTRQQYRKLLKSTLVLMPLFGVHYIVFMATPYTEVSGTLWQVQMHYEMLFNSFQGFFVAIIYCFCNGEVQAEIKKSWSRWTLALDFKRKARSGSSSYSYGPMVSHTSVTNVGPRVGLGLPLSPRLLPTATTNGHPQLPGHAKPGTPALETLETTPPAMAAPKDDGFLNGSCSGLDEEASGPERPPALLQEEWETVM
Outline: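 Signal increase flags agonism. GP2 cells, derived from HEK-293, express human PTHR1 and a GloSensor cAMP construct.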

[3] = NS1 protein of Zika virus - qHTS assay to identify small molecule inhibitors in human HEK 293 cells (AID 1347053); also: nearly all actives have a fitted effect of over 55% in size; also: potency is read from the fitted curve at half-maximal effect
Outline: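 TR-FRET signal from two anti-ZIKV NS1 antibodies quantified NS1 in HEK 293 cells 24 h after MR766 infection at MOI = 0.5; compounds were added 1 h before virus. Uninfected cells and infected cells defined the NS1 normalization range.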

[4] = target: T1, Tyrosine-protein phosphatase non-receptor type substrate 1 (Homo sapiens) + Leukocyte surface antigen CD47 (Homo sapiens) (UniProt P78324+Q08722); assay: CD47-SIRPalpha protein protein interaction - Alpha assay qHTS validation (AID 1347059);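 also: bead proximity luminescence from CD47 binding SIRPalpha after compound preincubation with SIRPalpha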
T1 sequence (P78324 whole entry, looked up, the tested form may be a part): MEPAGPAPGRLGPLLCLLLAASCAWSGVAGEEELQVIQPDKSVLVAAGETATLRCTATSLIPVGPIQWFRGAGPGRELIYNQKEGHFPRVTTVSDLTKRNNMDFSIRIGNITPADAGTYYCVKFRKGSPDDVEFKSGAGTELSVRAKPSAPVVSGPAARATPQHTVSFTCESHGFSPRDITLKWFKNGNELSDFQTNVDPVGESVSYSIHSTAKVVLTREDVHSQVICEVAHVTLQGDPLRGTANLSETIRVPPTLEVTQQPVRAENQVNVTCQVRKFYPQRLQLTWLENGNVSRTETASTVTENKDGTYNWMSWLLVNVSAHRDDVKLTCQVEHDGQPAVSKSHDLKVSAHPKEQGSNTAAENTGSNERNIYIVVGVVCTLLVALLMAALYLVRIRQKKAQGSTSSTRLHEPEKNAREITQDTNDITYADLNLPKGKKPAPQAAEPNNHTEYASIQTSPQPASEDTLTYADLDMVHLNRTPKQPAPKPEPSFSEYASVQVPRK
T1 sequence (Q08722 whole entry, looked up, the tested form may be a part): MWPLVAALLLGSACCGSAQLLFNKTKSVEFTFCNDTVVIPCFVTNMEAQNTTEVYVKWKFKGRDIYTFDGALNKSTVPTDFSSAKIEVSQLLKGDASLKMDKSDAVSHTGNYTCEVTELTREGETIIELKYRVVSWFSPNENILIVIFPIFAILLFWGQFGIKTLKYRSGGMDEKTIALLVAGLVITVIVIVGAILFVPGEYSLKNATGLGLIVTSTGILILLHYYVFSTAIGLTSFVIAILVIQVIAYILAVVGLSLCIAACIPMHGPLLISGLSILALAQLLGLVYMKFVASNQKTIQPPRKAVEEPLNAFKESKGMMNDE
Outline: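 AlphaScreen signal between CD47-His (12.5 nM) and biotin-SIRPalpha (25 nM) soluble extracellular domains, bead-captured via Ni-NTA and streptavidin. Compounds, in 7-point titrations, met SIRPalpha 30 min before CD47; PBS pH 7.4 with 0.05% IGEPAL.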

[5] = target: Atrial natriuretic peptide receptor 2 (Homo sapiens) (UniProt P20594); assay: Natriuretic polypeptide receptor (hNpr2) antagonism - Pilot subtype selectivity assay (AID 1347050; calls by dose curve)
Atrial natriuretic peptide receptor 2 (Homo sapiens), sequence (P20594 whole entry, looked up): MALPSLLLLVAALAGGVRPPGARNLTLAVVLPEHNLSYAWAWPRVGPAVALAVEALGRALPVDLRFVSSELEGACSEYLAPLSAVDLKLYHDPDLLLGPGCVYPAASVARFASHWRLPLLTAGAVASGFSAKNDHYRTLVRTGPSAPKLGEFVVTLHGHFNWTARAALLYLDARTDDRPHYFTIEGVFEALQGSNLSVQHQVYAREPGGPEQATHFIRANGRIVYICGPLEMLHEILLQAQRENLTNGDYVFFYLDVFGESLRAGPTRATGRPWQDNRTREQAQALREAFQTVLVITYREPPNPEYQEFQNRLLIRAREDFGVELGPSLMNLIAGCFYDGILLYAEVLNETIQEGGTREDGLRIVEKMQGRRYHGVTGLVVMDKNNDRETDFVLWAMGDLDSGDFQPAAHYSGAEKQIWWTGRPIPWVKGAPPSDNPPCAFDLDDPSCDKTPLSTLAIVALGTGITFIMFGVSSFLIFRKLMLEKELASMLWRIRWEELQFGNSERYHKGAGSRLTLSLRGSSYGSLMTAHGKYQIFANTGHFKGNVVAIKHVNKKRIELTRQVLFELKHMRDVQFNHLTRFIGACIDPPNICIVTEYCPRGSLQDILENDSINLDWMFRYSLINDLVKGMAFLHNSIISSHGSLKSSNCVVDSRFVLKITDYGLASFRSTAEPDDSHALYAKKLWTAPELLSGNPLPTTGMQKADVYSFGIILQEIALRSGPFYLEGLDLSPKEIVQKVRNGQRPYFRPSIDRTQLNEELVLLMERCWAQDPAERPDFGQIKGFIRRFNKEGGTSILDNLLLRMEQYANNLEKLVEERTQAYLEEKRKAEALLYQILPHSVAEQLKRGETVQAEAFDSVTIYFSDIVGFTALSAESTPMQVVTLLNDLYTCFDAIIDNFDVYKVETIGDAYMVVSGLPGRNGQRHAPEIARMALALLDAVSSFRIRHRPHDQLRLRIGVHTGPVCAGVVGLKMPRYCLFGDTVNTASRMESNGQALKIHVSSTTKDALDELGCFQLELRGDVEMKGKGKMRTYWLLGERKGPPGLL
Outline: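 Antagonist mode: compounds (LOPAC1280, seven 1:5 dilutions) added 30 min before 1 nM hNppC stimulation of hNpr2-HEK293 cGMP-sensor cells; luminescence read before and 20 min after agonist at ambient temperature.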

[6] = target: T1, Tyrosine-protein phosphatase non-receptor type substrate 1 (Homo sapiens) + Leukocyte surface antigen CD47 (Homo sapiens); assay: CD47-SIRPalpha protein protein interaction - LANCE assay qHTS validation (AID 1347057; active = well fitted curve in the direction sought with a large enough effect in the signal ratio, with a control signal flat, not every such curve was filed as active; the % refers to the signal ratio; also: series mostly up to about 38 µM)
Outline: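 Inhibition of soluble CD47/SIRPalpha ectodomain association by titrated compounds, measured as 665/615 nm time-resolved FRET ratio after sequential 30 min room-temperature incubations.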

[7] = target: T1, Tyrosine-protein phosphatase non-receptor type substrate 1 (Homo sapiens) + Leukocyte surface antigen CD47 (Homo sapiens); assay: CD47-SIRPalpha protein protein interaction - HTRF assay qHTS validation (AID 1347058; active = well fitted curve in the direction sought with a large enough effect in the signal ratio, not every such curve was filed as active; the % refers to the signal ratio; also: series mostly up to about 38 µM)
Outline: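 Soluble extracellular domains (6His-CD47, Avi-tag-biotinylated SIRPalpha) in PBS pH 7.4 with 0.05% IGEPAL CA-630. Compounds were preincubated 30 min at RT with CD47 and anti-His-Eu, then SIRPalpha and SAV-XL665 were added. TR-FRET 665/615 ratio.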

SMILES: Nc1ncnc2c1c(I)cn2[C@@H]1C[C@H](N)[C@@H](O)[C@H]1O
- Potency [1]: inactive
- Potency [2]: inactive

SMILES: O=Nc1ccc2oc(=O)ccc2c1
- Potency [1]: inactive
- Potency [3]: inactive
- Potency [4]: inactive

SMILES: COc1ccccc1N1CCN(CCCCNS(=O)(=O)c2cccc3c(N(C)C)cccc23)CC1
- Potency [1]: inactive
- Potency [5]: inactive
- Potency [2]: inactive

SMILES: CCCCCCCCCCCCCCCCCC(=O)OC(CC(=O)O)C[N+](C)(C)C (configuration not stated)
- Potency [5]: inactive
- Potency [3]: inactive
- Potency [6]: inactive
- outcome [7]: inactive
- Potency [4]: inactive
- Potency [2]: inactive

SMILES: O=c1[nH]c2cc(C(F)(F)F)ccc2n1-c1cc(C(F)(F)F)ccc1O
- Potency [5]: inactive
- Potency [3]: inactive
- Potency [6]: inactive
- outcome [7]: inactive
- Potency [4]: inactive
- Potency [2]: inactive

SMILES: C#CCN1C(C)=C(C(=O)OC)C(c2cccc([N+](=O)[O-])c2)C(C(=O)OCC)=C1C (configuration not stated)
- Potency [1]: inactive
- Potency [2]: inactive

SMILES: O=C(c1cc(O)c(O)c([N+](=O)[O-])c1)c1ccccc1F
- Potency [5]: inactive
- Potency [3]: inactive
- Potency [4]: inactive
- Potency [2]: inactive

SMILES: Cn1c(=O)c2[nH]c(-c3ccccc3)nc2n(C)c1=O
- Potency [1]: inactive
- Potency [5]: inactive
- Potency [3]: inactive
- Potency [2]: inactive

SMILES: NO
- Potency [1]: inactive
- Potency [5]: inactive
- Potency [3]: inactive
- Potency [2]: inactive

SMILES: CSc1ccccc1N1CCN(CCCCCC(=O)NC2CCCc3ccccc32)CC1 (configuration not stated)
- Potency [1]: inactive
- Potency [5]: inactive
- outcome [7]: inactive

SMILES: C=C[C@H]1CN2CC[C@@H]1C[C@@H]2[C@@H](O)c1ccnc2ccc(OC)cc12
- Potency [1]: inactive
- Potency [5]: inactive
- Potency [3]: inactive
- Potency [2]: inactive

SMILES: N#C/C(=C\c1ccc(-c2cc(Cl)ccc2Cl)o1)C(=O)Nc1cccc2ncccc12
- Potency [1]: inactive
- Potency [3]: inactive
- Potency [6]: inactive
- Potency [4]: inactive

SMILES: O=C(/C=C/c1ccc(O)cc1)c1ccc(O)cc1O
- Potency [1]: 30.1 µM (active)
- Potency [3]: inactive
- Potency [4]: inactive
- Potency [2]: inactive

SMILES: COc1ccccc1CNCCCCCCNCCCCCCCCNCCCCCCNCc1ccccc1OC
- Potency [1]: inactive
- Potency [3]: inactive
- Potency [6]: inactive
- outcome [7]: inactive
- Potency [4]: inactive

SMILES: NC[C@@H]1O[C@H](C23CC4CC(CC(C4)C2)C3)Cc2c1ccc(O)c2O
- Potency [1]: inactive
- Potency [5]: inactive
- Potency [6]: inactive
- outcome [7]: inactive
- Potency [2]: inactive

SMILES: CN1C2CC(OC(=O)[C@H](CO)c3ccccc3)CC1C1OC12 (some centres not stated)
- Potency [1]: inactive
- Potency [5]: inactive
- Potency [3]: inactive
- Potency [2]: inactive

SMILES: Fc1cccc(/C=N/N=C/c2cccc(F)c2)c1
- Potency [1]: inactive
- Potency [3]: inactive
- Potency [6]: inactive
- outcome [7]: inactive
- Potency [2]: inactive

SMILES: O=C(O)CCCC[C@@H]1CCSS1
- Potency [1]: inactive
- Potency [5]: inactive
- Potency [3]: inactive
- Potency [2]: inactive

SMILES: C[N+](C)(CCCCCC[N+](C)(C)CCCN1C(=O)c2cccc3cccc(c23)C1=O)CCCN1C(=O)c2cccc3cccc(c23)C1=O
- Potency [1]: inactive
- Potency [5]: inactive
- Potency [2]: inactive

SMILES: CO/S(=N\S(=O)(=O)c1ccc(Cl)cc1)c1ccc([N+](=O)[O-])cc1 (configuration not stated)
- Potency [1]: inactive
- Potency [5]: inactive
- Potency [2]: inactive

SMILES: O=S(=O)(c1cccc2c(I)cccc12)N1CCCNCC1
- Potency [1]: inactive
- Potency [3]: inactive
- Potency [4]: inactive

SMILES: CCCCC/C=C\CC(O)/C=C/c1cccc(CC(O)CCCCO)n1 (configuration not stated)
- Potency [5]: inactive

SMILES: Nc1ccn([C@@H]2O[C@H](CO)[C@@H](O)[C@@H]2O)c(=O)n1
- Potency [3]: inactive

SMILES: O=C1NC(O)=NC1(c1ccccc1)c1ccccc1
- Potency [3]: inactive

SMILES: NC[C@H]1O[C@@H](n2cnc3c(N)ncnc32)[C@H](O)[C@@H]1O
- Potency [1]: inactive
- Potency [3]: inactive
- Potency [6]: inactive
- outcome [7]: inactive
- Potency [2]: inactive

SMILES: NS(=O)(=O)c1ccc(-n2nc(C(F)(F)F)cc2-c2ccc(Cl)cc2)cc1
- Potency [3]: inactive

SMILES: CCC(CO)Nc1nc(NCc2ccccc2)c2ncn(C(C)C)c2n1 (configuration not stated)
- Potency [3]: inactive

SMILES: O=C(Nc1ccncc1)c1cc([N+](=O)[O-])ccc1Cl
- Potency [3]: inactive
- Potency [6]: inactive

SMILES: C[C@@H](NC(=O)/C(C#N)=C/c1ccc(O)c(O)c1)c1ccccc1
- Potency [1]: inactive
- Potency [5]: inactive
- Potency [2]: inactive

SMILES: c1ccc(-c2ccccn2)nc1
- Potency [1]: inactive
- Potency [5]: inactive
- Potency [3]: inactive
- Potency [2]: inactive

SMILES: C=C[C@@H]1CN2CC[C@@H]1C[C@H]2[C@H](O)c1ccnc2ccc(OC)cc12
- Potency [1]: inactive
- Potency [5]: inactive
- Potency [3]: inactive
- Potency [2]: inactive

SMILES: OC[C@H]1O[C@@H](n2cnc3c(Nc4ccccc4)ncnc32)[C@H](O)[C@@H]1O
- Potency [1]: inactive
- Potency [5]: inactive
- Potency [2]: inactive

SMILES: Nc1nc2c(ncn2[C@@H]2O[C@H](CO)[C@@H](O)[C@@H]2O)c(=O)[nH]1
- Potency [3]: inactive
- Potency [6]: inactive
- outcome [7]: inactive
- Potency [4]: inactive

SMILES: Brc1cc2c(cc1[C@H]1Nc3ccccc3[C@H]3C=CC[C@H]31)OCO2
- Potency [3]: inactive
- outcome [7]: inactive
- Potency [4]: inactive

SMILES: CC(C)c1cccc(C(C)C)c1N1C(=O)c2ccc(O)cc2C1=O
- Potency [3]: inactive
- Potency [6]: inactive
- outcome [7]: inactive
- Potency [4]: inactive

SMILES: CC12C(=O)OC(=O)C1(C)C1CCC2O1 (configuration not stated)
- Potency [3]: 3.98 µM (active)
- Potency [6]: inactive
- outcome [7]: inactive
- Potency [2]: inactive
